# Results reported in PubChem BioAssay AID430 (Sanford-Burnham Center for Chemical Genomics, 2006).
# Out of some 63,000 compounds screened, about 1,100 (1.7%) were called active. The sample as a whole holds a higher share of actives than the screen did. Results with a measured potency or affinity are listed apart. Unmarked numbers belong to inactive results. Rule as the data show it: active = cytotoxicity above about 50%; inactive = the rest.
# Test: HPDE-C7 pancreatic duct cell viability loss – fluorescence, HTS (AID 430);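 also: cells exposed to compound for 48 hours before viability readout; 0% = vehicle and 100% = reference cytotoxic drug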
# Settings: HPDE-C7 pancreatic duct cells viability, at 10 µM, stronger effect = higher value
row,SMILES,cytotoxicity
1,O=C(NCCCN1CCOCC1)c1cc2ccccc2oc1=O,3.1%
2,COc1ccc2cc3cc(C(=O)Nc4ccc5c(c4)OCCO5)oc3nc2c1,2%
3,O=C(O)CCC(=O)Nc1ccccc1C(=O)NC1CCCCC1,-16.8%
4,CCN(CC)S(=O)(=O)c1ccc(Cl)c(C(=O)Nc2nncs2)c1,2.1%
5,COC(=O)C1=C(C)N(C)C(=O)NC1c1cc(Cl)cc(Cl)c1OC (centres undefined),1.6%
6,C=CCN(CC=C)c1nc2ccccc2nc1C(C#N)C(=O)OCCOC (centres undefined),1.9%
7,CCn1c2ccccc2c2cc(C3C(C#N)=C(N)OC4=C3C(=O)CC(C)(C)C4)ccc21 (centres undefined),-26.8%
8,COC(=O)CSC1=C(C#N)C(c2ccccc2)CC(=O)N1 (centres undefined),-10%
9,O=S(=O)(NCc1ccco1)c1cccc2cccnc12,15.9%
10,CN1CC2(Cc3c1ccc1ccccc31)C(=O)OC(C)(C)OC2=O,80.9% (active)
11,CC(=O)Oc1ccc2cc(-c3nc4ccccc4n3C)c(=O)oc2c1,4.2%
12,Cc1ccc(NC(=O)CSC2=C(C#N)C(c3ccco3)C3=C(CC(C)(C)CC3=O)N2)cc1 (centres undefined),57.2% (active)
13,CCN1CCCC1CN(Cc1cc2cc(C)cc(C)c2[nH]c1=O)C(=O)Nc1ccccc1OC (centres undefined),15.1%
14,CCCn1c(C)nc2c(c1=O)c1nc3ccccc3nc1n2-c1ccc2c(c1)OCCO2,51.4% (active)
15,CC1(C)CC(=O)C(C=Nc2ccccc2)=C(O)C1,2%
16,CCCCn1nc(NC(=O)c2cccs2)c2cc3cc(OC)ccc3nc21,28.9%
17,CCCC(=O)Nc1sc2c(c1C#N)CCCC2,2.6%
18,CCOC(=O)c1[nH]c2ccc(OCC)cc2c1NC(=O)CN1CCN(c2ccccc2)CC1,4.4%
19,CCNc1ccc(C(=O)OCC)cc1NC(=O)c1cccc(S(=O)(=O)N2CCOCC2)c1,1.8%
20,COc1ccc(-c2noc(C3CCCN(C(=O)c4cccs4)C3)n2)cc1 (centres undefined),-9%
21,Cc1ccc2[nH]c(=O)c(CN(CCc3ccccc3)C(=O)N3CCOCC3)cc2c1,5.9%
22,C=CCNC(=O)CCCCC(=O)NCC=C,-16.1%
23,COC(=O)c1oc2ccc(Br)cc2c1-n1cccc1,1.1%
24,Nc1cc(N)cc(-c2nc3ccccc3o2)c1,18.2%

row,SMILES,cytotoxicity
1,O=C(CN1C(=O)C2C3C=CC(C3)C2C1=O)NCCN1CCCc2ccccc21 (centres undefined),-7.4%
2,CSCC[C@@H](Nc1nc(-c2ccccc2)nc2c1oc1ccccc12)C(=O)O,7.2%
3,Fc1ccc(Br)cc1C1C=C(c2cccnc2)Nc2ncnn21 (centres undefined),16.3%
4,COCC(C)NC(=O)c1cc(-c2cccc(OC)c2)on1 (centres undefined),-3.6%
5,Cc1cc(SCC#N)n2nc(C)c(-c3ccccc3)c2n1,-24.7%
6,O=C(CSc1n[nH]c(=O)[nH]c1=O)c1ccccc1,5%
7,CC(C)=CC(=O)Nc1ccccc1Br,-7.7%
8,Cc1nn(-c2nc3ccccc3s2)c(N)c1-c1ccccc1,6.1%
9,C=CCn1c(N)c(C(=O)OCCC)c2nc3ccccc3nc21,5.2%
10,COc1cccc(C(=O)Nc2nnc(-c3cccs3)o2)c1,22%
11,COc1ccc(S(=O)(=O)n2nc(OC(=O)c3c(-c4ccccc4Cl)noc3C)cc2N)cc1,63.1% (active)
12,O=C(NCc1ccco1)C(c1cccs1)N(Cc1ccccc1)C(=O)Cn1nnc2ccccc21 (centres undefined),3.4%
13,CCOC(=O)c1sc2c(c1C)c(=O)c(C(=O)OCC)cn2CC,1.7%
14,CCCc1cc(C(=O)Nc2sc3c(c2C#N)CCC3)no1,5.7%
15,Cc1nn(C)c(C)c1S(=O)(=O)NC1CCCc2ccccc21 (centres undefined),-10%
16,CC(C)C(=O)Nc1ccc(NC(=O)c2cccc(F)c2)cn1,-7.5%
17,COC(=O)Nc1ccc(S(=O)(=O)N2CCCc3ccccc32)cc1,56.8% (active)
18,Cc1ccc(SCc2[nH]nc3c2C(c2ccc(C)o2)C(C#N)=C(N)O3)cc1 (centres undefined),44.5%
19,CCc1cc2c(=O)c(-c3ccc4c(c3)OCCO4)coc2cc1OC(=O)c1ccco1,56.6% (active)
20,COCc1nc(-c2cc(OC)c(OC)c(OC)c2)no1,-19%
21,CCOc1ccc(-c2[nH]ncc2Oc2ccccc2OCC)c(O)c1,53.9% (active)
22,O=C(O)COc1ccc2nsnc2c1Cl,-25.1%
23,O=C1NCCCC2c3c(cc(Br)c(O)c3Br)OC12N1CCOCC1 (centres undefined),-5.7%
24,O=C(Nc1ccon1)c1cccc(S(=O)(=O)N2CCCC2)c1,-18.1%

row,SMILES,cytotoxicity
1,CCCOCCOC(=O)C1=C(C)NC(=O)NC1c1cc(Cl)c(O)c(OC)c1 (centres undefined),-9.1%
2,COc1ccc(F)cc1CN1CCN(c2cc(C)nc3c4c(C)cc(C)nc4nn23)CC1,9.9%
3,CCOc1cc(NC(=O)c2ccco2)c(OCC)cc1NC(=O)Cc1cccc(OC)c1,-10.3%
4,CCCOC(=O)c1[nH]c2c(c1C)C(=O)CC(c1ccc(OC)c(OC)c1)C2 (centres undefined),-5.7%
5,COc1ccc(OCC(=O)N(C)Cc2ccccc2)cc1,-16.7%
6,Nn1c(Nc2ccccc2)nc2sc3c(c2c1=O)CCC3,57.6% (active)
7,Cc1cc(C(=O)N2CCN(c3cccc(Cl)c3)CC2)c(C)o1,53.3% (active)
8,CN(C)/C=C1\N=C(c2ccc3c(c2)OCO3)OC1=O,-1.7%
9,CCc1cc2c3c(c(=O)oc2cc1OC)CCCC3,0%
10,Cc1cccc(NC(=O)c2cc3n(n2)C(C(F)(F)F)CC(c2ccc4c(c2)OCO4)N3)c1 (centres undefined),74.1% (active)
11,CC(=O)c1sc(-c2c(C)nc3sccn23)nc1C1CCCC1,4.9%
12,Cc1cc(=O)[nH]c(N2CCN(C(c3ccccc3)c3ccccc3)CC2)n1,-6%
13,CCOc1ccc2nc(C)cc(C(=O)O)c2c1,33.6%
14,CC(=O)Nc1ccc(S(=O)(=O)N2CCN(c3cc(C)nc4ccccc34)CC2)cc1,2.1%
15,O=C1CC(C(F)(F)C(F)(F)C(F)(F)C(F)F)=Nc2ccccc2N1,-21.9%
16,CCn1c(SC/C=C/c2ccccc2)nnc1-c1cnccn1,-18.9%
17,Cc1ccc(C(=O)CSc2ncn[nH]2)cc1,17.6%
18,O=C(c1cnn2c1NC(c1ccco1)CC2C(F)(F)F)N1CCN(c2cccc(Cl)c2)CC1 (centres undefined),50.2% (active)
19,COc1ccccc1CNC(=O)C1CCCN(S(=O)(=O)c2c(C)[nH]c(=O)[nH]c2=O)C1 (centres undefined),-20.9%
20,O=C1c2oc3ccccc3c(=O)c2C(c2cccc(O)c2)N1CCCN1CCOCC1 (centres undefined),-13.7%
21,CCOC(=O)c1c(C)nn(Cc2ccccc2)c1N,-1.6%
22,COc1ccc(-c2cc(C(=O)N3CCN(c4ccccn4)CC3)c3ccccc3n2)cc1,32%
23,CCn1c2ccccc2c2cc(NC(=O)N3CCOCC3)ccc21,6.2%
24,Cc1ccc(NC(=O)CSc2nnc(CNC(=O)c3c(F)cccc3Cl)o2)cc1,-9.7%

row,SMILES,cytotoxicity
1,Cc1c(C(=O)OC(C)C)[nH]c2c1C(=O)CC(C)(C)C2,-0.2%
2,Cc1cc(C(=O)N2CCN(Cc3ccc4c(c3)OCO4)CC2)on1,0.3%
3,CCCC(=O)Nc1nnc(-c2ccc(Cl)s2)o1,1.2%
4,CCOc1ccc(OCc2ccc(C(=O)NCc3ccncc3)o2)cc1,-3%
5,CCOC(=O)/C=C1\SCC(=O)N1CC(=O)Nc1ccccc1OC(F)F,2.3%
6,COc1ccccc1S(=O)Cc1ccc(C(=O)NC2CCCC2)o1 (centres undefined),-13.2%
7,COc1ccc(-c2noc(C)c2-c2ccc3ccccc3n2)c(O)c1,48.2%
8,COc1cccc(CN(C)C(=O)c2ccc(S(=O)(=O)N3CCCC3)cc2)c1OC,-5.4%
9,Cc1ccc(CS(=O)(=O)Cc2ccc(C(=O)NCc3ccco3)o2)cc1,-21%
10,O=c1c2ccccc2[nH]c(=S)n1CCN1CCN(Cc2ccccc2)CC1,-3.8%
11,Cn1c(C(=O)N2CCN(c3ccc(Cl)cc3)CC2)cc2c(=O)n(C)c3ccccc3c21,6.6%
12,CCc1[nH]nc2c1C(c1ccc(Br)s1)C(C#N)=C(N)O2 (centres undefined),-2.9%
13,CCCCOC(=O)C(C)Nc1n[nH]c(=O)[nH]c1=O (centres undefined),8.9%
14,COc1ccc(-c2nnc3sc(-c4c(OC)cccc4OC)nn23)cc1,10.9%
15,Cc1ccc(C2C=C(c3ccccc3OC(F)F)Nc3ncnn32)cc1 (centres undefined),-8.7%
16,N#CCSc1nc2cc(C(=O)N3CCCC3)ccc2c(=O)n1Cc1ccccc1,-0.6%
17,CCOC1(NC(=O)c2ccccc2)C(C)=CC(=O)C=C1C,-9.8%
18,COc1ccc(-c2[nH]ncc2Oc2ccccc2OC)c(O)c1,6.8%
19,Cc1ccc2[nH]c3c(c2c1)CN(C(=O)CN1CCCc2ccccc21)CC3,55.8% (active)
20,COc1ccc(C)cc1NC(=O)c1nnn(Cc2cc(C)ccc2C)c1N,7.5%
21,O=C(c1ccc(S(=O)(=O)N2CCOCC2)cc1)N1CCc2ccccc2C1,-7.6%
22,COc1ccc(-c2[nH]ncc2-c2ccc(Cl)cc2)c(O)c1,41.2%
